CtBP-E1A inh: inhibitors of CtBP/E1A interaction; activity change, % (no concentration beside the values); AlphaScreen GST-E1A/His-CtBP binding, 1536-well; hits give low values; AID 651724; hit rate 0.49% among 340,000; in the data active means activity change below about -65%; inconclusive means mostly about -30% to -63%
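In 5 uL wells, 23 nL compound meets equimolar GST-E1A and His-CtBP (5X stock 125 nM each) for 2 h, 37 °C. Beads (5X, 50 ug/mL) then 1 h, 37 °C, dark.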
Six1-Eya2 inh: inhibitors of human Six1/Eya2 interaction; AlphaScreen GST-Six1/His-Eya2 binding, biochemical; hits give low values; activity change, % (concentration not given with the values); hit rate 0.56% among 360,000; in the data active means activity change below about -65%; inconclusive means mostly about -30% to -63%
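AlphaScreen with GST-Six1 and His-Eya2 (5X mix: 250 nM and 500 nM), glutathione donor and nickel acceptor beads; buffer 50 mM Tris pH 8.0, 300 mM NaCl, 1 mM TCEP; 1 h at 37 C in the dark.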
TDP1 block: TDP1 (human) enzyme inhibition | hit rate 0.28% among 350,000 | recombinant TDP1, AlphaScreen DNA substrate cleavage | Potency, µM (top dose mostly 130 µM), for inactives: top-dose activity change, negative = inhibition, hits mostly inhibitors; further: potency means the concentration at half of the fitted maximal effect; nearly all actives have a fitted effect of over 40% in size
Target sequence (Q9NUW8 whole entry, looked up): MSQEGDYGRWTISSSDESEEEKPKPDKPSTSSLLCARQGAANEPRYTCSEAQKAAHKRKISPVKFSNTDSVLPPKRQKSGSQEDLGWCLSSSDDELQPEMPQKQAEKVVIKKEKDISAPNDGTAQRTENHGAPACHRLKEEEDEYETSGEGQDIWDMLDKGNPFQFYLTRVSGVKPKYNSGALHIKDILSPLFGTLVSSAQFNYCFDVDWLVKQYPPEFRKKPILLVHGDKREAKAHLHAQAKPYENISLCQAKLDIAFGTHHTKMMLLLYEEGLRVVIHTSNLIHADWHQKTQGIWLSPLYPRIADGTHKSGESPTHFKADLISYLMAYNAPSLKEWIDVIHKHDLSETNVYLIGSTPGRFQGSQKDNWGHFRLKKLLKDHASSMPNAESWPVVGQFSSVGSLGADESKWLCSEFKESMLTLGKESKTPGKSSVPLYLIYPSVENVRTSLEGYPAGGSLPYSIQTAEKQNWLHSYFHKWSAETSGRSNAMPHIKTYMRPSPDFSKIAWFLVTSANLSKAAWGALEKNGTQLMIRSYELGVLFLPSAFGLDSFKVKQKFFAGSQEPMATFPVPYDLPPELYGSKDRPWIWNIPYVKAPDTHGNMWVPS
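Steps: enzyme plus compound, 15 min RT; add biotin/phosphotyrosine-FITC oligonucleotide (15 nM final), react 5 min; add donor/acceptor beads (10 ug/ml final), 10 min; read AlphaScreen. Tdp1 at 1 nM final.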
TDP1 cell CPT: DT40-hTDP1 cell growth loss with CPT; AID 686979; chicken DT40 Tdp1-/-;hTDP1 cells + 20 nM CPT, ATP luminescence, 48 h; hit rate 12% among 420,000; Potency, µM (top dose mostly 46.2 µM), inactives show at the top dose activity change, negative = growth inhibition, actives largely listed as inhibitors; further: potency means the concentration at half of the fitted maximal effect; nearly all actives have a fitted effect of over 55% in size
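Cell growth measured by CellTiter-Glo luminescence after a minimum 48 h, 37 C compound exposure with 20 nM CPT in Tdp1-knockout DT40 cells stably expressing hTDP1, seeded 400/well; qHTS titration format.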
IL1B secr inh: inflammasome signaling inhibition, IL-1 beta readout | activity change, % at 57.5 µM | hit rate 4.7% among 360,000 | THP-1 LPS/ATP IL-1B secretion, AlphaLISA, 16 h; hits give low values | AID 743279; in the data active means activity change below about -50%; inconclusive means mostly about -30% to -49%
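Secreted IL-1B measured by AlphaLISA bead assay after 16 h compound exposure of THP-1 cells; compounds (final up to 57.5 uM) added 1 h before LPS (250 ng/mL) and ATP (1.25 mM) stimulation; lower signal means less secretion.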
DT40 TDP1 no CPT: qHTS for Inhibitors of human tyrosyl-DNA phosphodiesterase 1 (TDP1): qHTS in cells in absence of CPT. DT40 Tdp1-/- hTDP1 cells, no CPT, ATP luminescence, 48 h. hit rate 15% among 420,000. AID 686978, 2013. Potency, µM (series often up to 46.2 µM), for inactives: at the top dose activity change, negative = growth inhibition, hits mostly inhibitors; further: potency means the concentration at half of the fitted maximal effect; nearly all actives have a fitted effect of over 55% in size
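Camptothecin absent (DMSO only). Human TDP1-complemented DT40 knockout cells, 400 cells/well, 37 °C for minimum 48 hr; ATP measured via CellTiter-Glo, 30 min dark incubation, luminescence.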
Numbers without * were called inactive. Compounds with a hit are over-represented: about 18% of the library has one in this group of screens. Unless noted, the call rests on the fitted dose curve; in most records, active means well fitted curve in the direction sought with a large enough effect; inconclusive means small, poorly fitted or top-dose-only effect, or another doubt; inactive means no such curve, though single readings can be large; an effect the other way counts as inactive or inconclusive. On the % scale 0 is the no-effect control and ±100 the full control effect.

Results for c1nc(C2CCCCC2)cc2cc3c(cc12)OCO3 ?
CtBP-E1A inh: 3; Six1-Eya2 inh: 5; TDP1 block: -1%; TDP1 cell CPT: inconclusive; IL1B secr inh: 30; DT40 TDP1 no CPT: 21µM*

How did O=C(COC(=O)c1cc(=O)c2ccccc2o1)NC1CCCC1 do in these assays?
CtBP-E1A inh: 2; Six1-Eya2 inh: 7; TDP1 block: 5%; TDP1 cell CPT: 12%; IL1B secr inh: 2; DT40 TDP1 no CPT: -14%

Results for Cc1cc(N2CCOCC2)nc2ccc(NC(=O)CCC(=O)N3CCN(c4ccccc4F)CC3)cc12 ?
CtBP-E1A inh: -3; Six1-Eya2 inh: -19; TDP1 block: 8%; TDP1 cell CPT: inconclusive; IL1B secr inh: 7; DT40 TDP1 no CPT: 15µM*

Results for O=[N+]([O-])c1ccc(Sc2ccncn2)c([N+](=O)[O-])c1 ?
CtBP-E1A inh: 0; Six1-Eya2 inh: -11; TDP1 cell CPT: 1µM*; IL1B secr inh: -80*; DT40 TDP1 no CPT: 0.65µM*

How did O=C(CSc1ncccn1)N/N=C/c1cccs1 do in these assays?
CtBP-E1A inh: -2; Six1-Eya2 inh: -5; TDP1 block: -1%; TDP1 cell CPT: -11%; IL1B secr inh: 5; DT40 TDP1 no CPT: -7%

What do the screens show for `CC1(C(=O)NS(=O)(=O)c2ccccc2Cl)CCN1C(=O)CCc1ccc(Cl)cc1Cl` (stereo not drawn)?
CtBP-E1A inh: -3; Six1-Eya2 inh: 10; TDP1 cell CPT: -24%; IL1B secr inh: 0; DT40 TDP1 no CPT: -13%

Results for Cc1cccc(C)c1NC(=O)CNCC(=O)Nc1c(C)cccc1C ?
CtBP-E1A inh: 10; Six1-Eya2 inh: -3; TDP1 cell CPT: -7%; IL1B secr inh: 19; DT40 TDP1 no CPT: -10%

Results for C#CCN(C[C@@H]1[C@@H](OC(=O)NC2CC2)[C@@H](OC(=O)NC2CC2)CN(C(=O)OC(C)C)N1C(=O)OC(C)C)S(=O)(=O)c1ccc(C)cc1 ?
CtBP-E1A inh: -22; Six1-Eya2 inh: 0; TDP1 cell CPT: inconclusive; IL1B secr inh: 0; DT40 TDP1 no CPT: 16µM*

How did CCc1ccc(/C=N/NC(=O)c2nnn(-c3nonc3N)c2C(C)C)cc1 do in these assays?
CtBP-E1A inh: 0; Six1-Eya2 inh: -3; TDP1 block: 1%; TDP1 cell CPT: inconclusive; IL1B secr inh: 27; DT40 TDP1 no CPT: 18µM*

What do the screens show for `COc1cccc(Cn2c(CNC(=O)c3cc([N+](=O)[O-])ccc3Cl)nc3cccnc32)c1`?
TDP1 block: 9%; TDP1 cell CPT: 16µM*; DT40 TDP1 no CPT: inconclusive

What do the screens show for `Cn1ccc2c(N3CCCC3)cc3c(c21)C1CCC3C1` (stereo not drawn)?
CtBP-E1A inh: -24; Six1-Eya2 inh: inconclusive; TDP1 cell CPT: 21µM*; IL1B secr inh: 13; DT40 TDP1 no CPT: 15µM*

What do the screens show for `COc1ccc(NC(=O)C2CCCN2C(=O)NCc2ccccc2)cc1` (stereo not drawn)?
CtBP-E1A inh: -23; Six1-Eya2 inh: 1; TDP1 block: 6%; TDP1 cell CPT: inconclusive; IL1B secr inh: 0; DT40 TDP1 no CPT: inconclusive

What do the screens show for `Cc1ccc(-n2cnc3cc(C(=O)NC4CCCCCC4)ccc32)cc1Cl`?
TDP1 block: 10%; TDP1 cell CPT: inconclusive; DT40 TDP1 no CPT: inconclusive

What do the screens show for `CCn1c(=O)cc(SCC(=O)Nc2ccc(Cl)cc2)c2ccccc21`?
CtBP-E1A inh: 2; Six1-Eya2 inh: -1; TDP1 block: 2%; TDP1 cell CPT: 20%; IL1B secr inh: -4; DT40 TDP1 no CPT: -17%

Assay outcomes deposited in PubChem BioAssay by National Center for Advancing Translational Sciences (NCATS).
